Measurements from PubChem BioAssay (NCI).
The panel holds about 79,000 compounds, 15% with a hit somewhere; the sample as a whole holds those more often. Unmarked numbers belong to inactive results. Active and inactive are the calls of the source. No stated cut-off is given here; in the data, active means growth inhibition above about 70%; inactive means the rest.

Experiments:
[1] = NCI Yeast Anticancer Drug Screen. Data for the rad50 strain (AID 155);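 further: 0% = growth of vehicle-only cultures of the same strain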; details: S. cerevisiae rad50 strain growth inhibition, hits give high values
Outline: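 A DNA repair-deficient yeast mutant serves as the test organism; compound-induced growth inhibition is calculated against vehicle-treated cells.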

[2] = NCI Yeast Anticancer Drug Screen. Data for the mec2-1 strain (AID 157); details: S. cerevisiae mec2-1 strain, hits give high values
Outline: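 Cells of the genetically defined mec2-1 yeast strain are incubated with test compound. Inhibition of growth is calculated against vehicle-treated controls.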

[3] = NCI Yeast Anticancer Drug Screen. Data for the sgs1 mgt1 strain (AID 161);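 further: 0% = growth of cultures given vehicle only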; details: S. cerevisiae sgs1 mgt1 strain, hits give high values
Outline: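 Genetically altered yeast, compound exposure, growth inhibition relative to vehicle.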

[4] = NCI Yeast Anticancer Drug Screen. Data for the cln2 rad14 strain (AID 165);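 further: 0% = growth equal to vehicle treated cultures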; details: S. cerevisiae cln2 rad14 strain, hits give high values
Outline: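 The screen exposed genetically defined yeast (cln2 rad14) to test compounds and scored growth inhibition relative to vehicle-treated controls.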

[5] = NCI Yeast Anticancer Drug Screen. Data for the bub3 strain (AID 167); details: S. cerevisiae bub3 mutant strain, hits give high values
Outline: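 Inhibition values come from growth of compound-treated mutant yeast normalised to vehicle-treated controls.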

[6] = NCI Yeast Anticancer Drug Screen. Data for the mlh1 rad18 strain (AID 175); details: S. cerevisiae mlh1 rad18 strain growth inhibition, hits give high values
Outline: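 Compound-treated yeast growth, normalised to vehicle controls. Strain bears defined DNA repair mutations.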

[7] = at 5.0 µM (retest, dose inferred, filed as 0.5)
[8] = at 50.0 µM (retest, dose inferred, filed as 5.0)

SMILES | growth inhibition [1, 7] [%] | growth inhibition [1, 8] | growth inhibition ([1]; at 50.0 µM) | growth inhibition [2, 7] | growth inhibition [2, 8] | growth inhibition ([2]; at 50.0 µM) | growth inhibition [3, 7] | growth inhibition [3, 8] | growth inhibition ([3]; at 50.0 µM) | growth inhibition [4, 7] | growth inhibition [4, 8] | growth inhibition ([4]; at 50.0 µM) | growth inhibition [5, 7] | growth inhibition [5, 8] | growth inhibition ([5]; at 50.0 µM) | growth inhibition [6, 7] | growth inhibition [6, 8] | growth inhibition ([6]; at 50.0 µM)
O=c1ccc2c(COc3ccc(Cl)cc3Cl)c3ccc(O)cc3oc-2c1 | -4 | 15% | 78.5% (active) | -3% | -1% | 45.8% | -2% | 12% | 73.9% (active) | 9% | 12% | 26.7% | -4% | 1% | 25.1% | -6% | 4% | 60.1%
CC1C=CC(C)C2C(=O)C3C(C)C=CC(C)C3C(=O)C12 (configuration not stated) | 0 | -7% | -10.3% | 6% | 14% | -6.45% | -1% | 9% | 3.65% | 18% | 23% | 38.5% | -12% | 0% | 18.9% | 1% | -7% | 8.9%
OC1c2cc(Cl)cc(Cl)c2OC2(N3CCCC3)CCCCC12 (configuration not stated) | 62 | 94% (active) | 81.5% (active) | 37% | 87% (active) | 46.1% | 44% | 87% (active) | 82% (active) | 34% | 47% | 19.1% | 51% | 96% (active) | 73.3% (active) | 61% | 96% (active) | 73.6% (active)
O=C(CC(O)(c1ccccc1)c1ccc(Cl)cc1)NC(=O)c1ccccc1O (configuration not stated) | 45 | 93% (active) | 85% (active) | 40% | 98% (active) | 89% (active) | 48% | 97% (active) | 91.6% (active) | 42% | 99% (active) | 89% (active) | 50% | 99% (active) | 86.8% (active) | 53% | 97% (active) | 86.8% (active)
CN1C(OCc2ccccc2)c2c(ccc3c2OCO3)C2C=Cc3cc4c(cc3C21)OCO4 (configuration not stated) | 47 | 99% (active) | 92.8% (active) | 39% | 99% (active) | 93.2% (active) | 96% (active) | 100% (active) | 93% (active) | 89% (active) | 98% (active) | 92.7% (active) | 93% (active) | 99% (active) | 91.8% (active) | 96% (active) | 99% (active) | 91.1% (active)
CC1CN(C(=S)NNC(C)c2cc3ccccc3cn2)CC(C)O1 (configuration not stated) | 30 | 96% (active) | 87% (active) | 38% | 99% (active) | 89.8% (active) | 26% | 98% (active) | 90.5% (active) | 15% | 98% (active) | 90% (active) | 39% | 99% (active) | 88.2% (active) | 39% | 98% (active) | 91.3% (active)
CCOC(=O)CC1C(=O)N(c2nc(-c3ccc(Br)cc3)cs2)N=C1C (configuration not stated) | 2 | 2% | 43.5% | 2% | 37% | 23.1% | 3% | 7% | 60.7% | -2% | -9% | 32.3% | -23% | -8% | 4.05% | 2% | -19% | 75.8% (active)
O=[N+]([O-])c1ccc2nc(-c3ccc(Cl)cc3)[nH]c2c1 | 0 | 91% (active) | 71.5% (active) | -1% | 89% (active) | 72.8% (active) | -2% | 89% (active) | 75.4% (active) | -6% | 83% (active) | 72.6% (active) | 1% | 95% (active) | 81.9% (active) | -15% | 94% (active) | 78.8% (active)
O=c1oc2ccccc2c(O)c1C1=N/C(=N/N=C/c2ccc(Cl)cc2)SC1 | -6 | 97% (active) | 64.2% | -3% | 98% (active) | 30.7% | -3% | 97% (active) | 4.05% | 0% | 95% (active) | 50.2% | -1% | 97% (active) | 98.5% (active) | 1% | 97% (active) | 47.2%
CCCCCCCCCCCC[N+]1(C)CCCC1c1cccnc1 (configuration not stated) | 19 | 97% (active) | 50.5% | 13% | 98% (active) | 97.5% (active) | 4% | 98% (active) | 51.9% | 5% | 98% (active) | 94.3% (active) | 27% | 92% (active) | 97.5% (active) | 19% | 97% (active) | 96.9% (active)
COC1(OC)C(C#N)(C#N)C2(C(=O)Nc3ccccc32)C1(OC)OC (configuration not stated) | 11 | -4% | 15.4% | -12% | -16% | 12.2% | -2% | -25% | 97% (active) | -4% | -7% | 28% | -14% | 38% | -7.6% | 10% | -22% | 90% (active)
CCCCC#CCCOC(=O)C#CCCCC | 1 | 6% | 30% | 1% | 4% | 28.2% | 3% | 7% | -0.85% | 8% | 9% | 92% (active) | 3% | 12% | -21.3% | 0% | 3% | 3.25%
C=CC(c1ccccc1)[C@@]1(OC(C)=O)C(=O)C(=O)OC1C1COC(C)(C)O1 (some centres not stated) | 62 | 98% (active) | 86.3% (active) | 75% (active) | 98% (active) | 77.7% (active) | 65% | 100% (active) | 88.3% (active) | 30% | 94% (active) | 86.9% (active) | 84% (active) | 100% (active) | 85.1% (active) | 81% (active) | 98% (active) | 90.4% (active)
O=S(=O)(Nc1ccc(Cl)cc1)c1ccccc1 | -3 | 50% | 76.5% (active) | -14% | 32% | 46% | 1% | 80% (active) | 47.7% | -9% | 81% (active) | 20.9% | -8% | 56% | 53.9% | -5% | 63% | 45.5%
COc1ccc2c(c1)CCC/C2=N\NS(=O)(=O)c1c(C)cc(C)cc1C | 15 | 59% | 26.2% | 16% | 60% | -43.2% | 16% | 38% | 37.1% | 8% | 68% | 73.5% (active) | 11% | 52% | 54.8% | 26% | 75% (active) | 5.7%
NCc1cccc(O)c1O | 27 | 61% | 73.7% (active) | 22% | 41% | 81.1% (active) | 14% | 51% | 41.5% | 15% | 46% | 24.7% | 20% | 72% (active) | 53.6% | 28% | 44% | 24.9%
CC(C)(C)C1=NN=C2c3ccccc3C(=O)C21 (configuration not stated) | 0 | 57% | 68.2% | -3% | 44% | 9.45% | -1% | 60% | 53.2% | -12% | 14% | 58.9% | 19% | 87% (active) | 78.7% (active) | -3% | 44% | 60.7%
COc1cc2c(cc1O)-c1c(cnn1-c1ccccc1)CCC2 | -7 | 85% (active) | 95.5% (active) | -5% | 93% (active) | 96% (active) | 2% | 88% (active) | 97.4% (active) | -17% | 88% (active) | 55% | -7% | 86% (active) | 93.3% (active) | -8% | 92% (active) | 97.6% (active)
Clc1cc(Cl)c2cc3cccc[n+]3cc2c1Cl | 0 | 19% | 90.2% (active) | -11% | 33% | 93.5% (active) | 2% | -18% | 79.2% (active) | 4% | 31% | 54.2% | -12% | 49% | 87.8% (active) | -14% | 55% | 96.1% (active)
